AC50 and outcome data for 2 compounds are collected here from PubChem BioAssay AID2284148 (EPA ToxCast).

SMILES strings stand for the structures. Active and inactive are the calls of the source. Rule for the calls: active = hit-call score of the fitted dose curve at least 0.9, where 1 is the maximum; inactive = score below 0.9.

human Cholecystokinin Receptor CCK1 (CCKA) Agonism, CCKAR (gene 886), sequence (P32238 whole entry, looked up): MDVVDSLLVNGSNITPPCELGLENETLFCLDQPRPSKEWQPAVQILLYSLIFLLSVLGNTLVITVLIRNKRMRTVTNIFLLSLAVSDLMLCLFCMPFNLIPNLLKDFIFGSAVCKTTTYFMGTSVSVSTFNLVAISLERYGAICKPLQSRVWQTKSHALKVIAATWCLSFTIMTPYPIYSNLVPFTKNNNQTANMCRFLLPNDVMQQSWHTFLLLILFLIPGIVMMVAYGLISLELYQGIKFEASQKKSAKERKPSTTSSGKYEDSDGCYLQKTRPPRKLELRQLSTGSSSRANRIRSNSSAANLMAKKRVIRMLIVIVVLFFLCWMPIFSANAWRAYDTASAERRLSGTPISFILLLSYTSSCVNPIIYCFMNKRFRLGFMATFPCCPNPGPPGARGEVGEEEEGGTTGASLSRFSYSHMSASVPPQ

This test addresses human Cholecystokinin Receptor CCK1 (CCKA) Agonism, CCKAR (gene 886) (UniProt P32238). The experiment in a line: ERF_TW_GPCR_hCCKAR: Eurofins (ERF) G Protein-Coupled Receptor (GPCR) Radioligand Binding LeadHunter Assay for human Cholecystokinin Receptor CCK1 (CCKA) Agonism. Here is the method:
ERF_TW_GPCR_hCCKAR is a biochemical, single-readout assay that uses extracted gene-proteins in a cell-free assay. Measurements were taken 1 hour after chemical dosing in a 96-well plate. See CCK1 (CCKA) Human Cholecystokinin GPCR Binding (Antagonist Radioligand) Assay, Panlabs.ERF_TW_GPCR_hCCKAR is an assay component calculated from the ERF_TW_GPCR_hCCKAR assay. It is designed to measure radioligand binding using a type of binding reporter as detected by scintillation counting with radiometry technology.Data from the assay component ERF_TW_GPCR_hCCKAR was analyzed at the assay endpoint, ERF_TW_GPCR_hCCKAR, in the positive analysis fitting direction relative to DMSO as the negative control and baseline of activity. Using a type of binding reporter, loss-of-signal activity can be used to understand changes in binding as they relate to gene CCKAR. To generalize the intended target to other relatable targets, this assay endpoint is annotated to the gpcr intended target family, where the subfamily is cholecystokinin.
1321-N1 (human astrocytoma) stably transfected with a plasmid encoding the human recombinant CCK1 receptor are used to prepare membranes in modified HEPES buffer pH 7.4. A 5 ug aliquot of membrane is incubated with 0.11 nM [125I]CCK-8 for […] at 25C. […] Membranes are filtered and washed, the filters are then counted to determine [125I]CCK-8 specifically bound. […]
For orientation: AC50 means the midpoint of the concentration-response curve, whichever way the signal moves. For `O=C(/C=C/c1ccc(O)cc1)CC(=O)/C=C/c1ccc(O)cc1`, the AC50 is 1990 nM (active).

Take `CCCCC[C@H](O)CC(=O)CCc1ccc(O)c(OC)c1`: the call was inactive.
